Test [1] is described as follows: NCI Yeast Anticancer Drug Screen. Data for the rad50 strain (AID 155).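 Note: 0% = growth of vehicle-only cultures of the same strain.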 The note with it: S. cerevisiae rad50 strain growth inhibition; at 50.0 µM; stronger effect = higher value. The method, boiled down:
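Readout: growth inhibition relative to vehicle-treated cultures. Compound exposure was carried out in a genetically defined yeast strain deficient in DNA damage repair.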

A short description of test [2]: NCI Yeast Anticancer Drug Screen. Data for the mec2-1 strain (AID 157). The note with it: S. cerevisiae mec2-1 strain, at 50.0 µM, stronger effect = higher value. In a few lines: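 Mutant yeast (mec2-1) grown with compound; growth inhibition relative to vehicle control reported.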
Test [3] can be described thus: NCI Yeast Anticancer Drug Screen. Data for the sgs1 mgt1 strain (AID 161).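 Note: 0% = growth of cultures given vehicle only.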 The note with it: S. cerevisiae sgs1 mgt1 strain, at 50.0 µM, stronger effect = higher value. In a few lines: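 This yeast growth screen uses a strain with defined DNA-repair lesions; compound-treated growth is compared with vehicle-treated growth.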
Test [4] in a line: NCI Yeast Anticancer Drug Screen. Data for the cln2 rad14 strain (AID 165).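 Note: 0% = growth equal to vehicle treated cultures.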 The note with it: S. cerevisiae cln2 rad14 strain, at 50.0 µM, stronger effect = higher value. The method, boiled down: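 Readout is yeast growth inhibition versus vehicle-treated controls, using a strain with cln2 and rad14 alterations exposed to compound.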
Test [5] is described as follows: NCI Yeast Anticancer Drug Screen. Data for the bub3 strain (AID 167). The following applies: S. cerevisiae bub3 mutant strain, at 50.0 µM, stronger effect = higher value. In a few lines: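 Readout: yeast growth inhibition, expressed relative to vehicle-only wells. The test organism is a mutant strain from a panel with lesions in DNA repair or checkpoint genes.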
Test [6] can be described thus: NCI Yeast Anticancer Drug Screen. Data for the mlh1 rad18 strain (AID 175). The note with it: S. cerevisiae mlh1 rad18 strain growth inhibition; at 50.0 µM; stronger effect = higher value. The method, boiled down:
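Genetically defined yeast (DNA repair-deficient) exposed to compounds; growth inhibition determined relative to vehicle.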

SMILES strings stand for the structures. Several values for one entry are separate records, joined by “and”; a condition that tells them apart may be missing. Equal values may be shown once. The panel holds about 79,000 compounds, 15% with a hit somewhere; the sample as a whole holds those more often. More than one record can exist for a structure, and the calls need not agree. Activity calls are given as the source filed them. Cut-off read from the data, not from the text of the source: active = growth inhibition above about 70%; inactive = the rest.

On to `COC12C=CC(CC1)C(C)(C)C2O` (stereo unspecified), for which the growth inhibition in test [1] was 7.6% (inactive) and 0.25% (inactive); in test [2], -0.75% (inactive) and -7.75% (inactive); in test [3] it was -1.55% (inactive) and -2.25% (inactive); in test [4], -11% (inactive) and -14.2% (inactive); in test [5], 7.85% (inactive) and 14.7% (inactive); in test [6] it was 4.25% (inactive) and 1.9% (inactive).

On to `O=C(CCCOc1ccc(Cl)cc1Cl)NC(Cc1c[nH]c2ccccc12)C(=O)O` (stereo unspecified), for which the growth inhibition is -1.3% (inactive) and 1.5% (inactive) in test [1]; 0.15% (inactive) and -1.95% (inactive) in test [2]; 4.3% (inactive) and -3.6% (inactive) in test [3]; 19.1% (inactive) and 18.7% (inactive) in test [4]; -17.6% (inactive) and -17.1% (inactive) in test [5]; 7.2% (inactive) and 10.7% (inactive) in test [6].

On to `OC1CC2CCC(C1)S2` (stereo unspecified), for which the growth inhibition was -1.3% (inactive) and 4.3% (inactive) in test [1]; -25.3% (inactive) and -2.75% (inactive) in test [2]; -3.7% (inactive) and 13.3% (inactive) in test [3]; 9.85% (inactive) and 13.3% (inactive) in test [4]; 2.5% (inactive) and 4.4% (inactive) in test [5]; -11.6% (inactive) and -1.55% (inactive) in test [6].

For the molecule `OC1C2COC(O2)C(O)C1O` (stereo unspecified), the growth inhibition in test [1] was -0.4% (inactive) and -29.9% (inactive); in test [2], -5.45% (inactive) and -7.65% (inactive); in test [3], 7.4% (inactive) and -6.7% (inactive); in test [4] it was -16.2% (inactive) and -35% (inactive); in test [5] it was -1.5% (inactive) and 5.9% (inactive); in test [6] it was 7.05% (inactive) and -18.7% (inactive).

`NC(C(=O)O)C(CC(=O)O)C(=O)O` (stereo unspecified): the growth inhibition is 1.8% (inactive) and 9.2% (inactive) in test [1]; -2.1% (inactive) and 11.2% (inactive) in test [2]; -1.95% (inactive) and -2.75% (inactive) in test [3]; -57% (inactive) and -40% (inactive) in test [4]; -10.9% (inactive) and -0.05% (inactive) in test [5]; 16.4% (inactive) and 9.75% (inactive) in test [6].

Consider `Cc1ccc(C2=Nc3c(N)nc(N)nc3NC(c3ccccc3)C2)cc1` (stereo unspecified), for which the growth inhibition in test [1] was 78.3% (active) and 79.8% (active); in test [2], 81.8% (active) and 79.5% (active); in test [3] it was 89.2% (active) and 89.4% (active); in test [4], 63.5% (inactive) and 62.7% (inactive); in test [5] it was 75.8% (active) and 77.4% (active); in test [6], 90% (active) and 88.4% (active).

Regarding `CC(O)(c1cccc(Cl)c1)C(c1ccccc1)c1ccccn1` (stereo unspecified), the growth inhibition was 82.6% (active) and 97.7% (active) in test [1]; 79.2% (active) and 97.9% (active) in test [2]; 95% (active) and 97.8% (active) in test [3]; 19.8% (inactive) and 92.2% (active) in test [4]; 46.8% (inactive) and 97.4% (active) in test [5]; 79.7% (active) and 97% (active) in test [6].

Take `COC1C(O)C(O)C(O)C(O)C1O` (stereo unspecified): the growth inhibition in test [1] was 0.95% (inactive) and -11.2% (inactive); in test [2], -4.8% (inactive) and -13.4% (inactive); in test [3], -0.35% (inactive) and -18.1% (inactive); in test [4] it was 21.2% (inactive) and 9.9% (inactive); in test [5] it was -3.1% (inactive) and -31.4% (inactive); in test [6], -0.45% (inactive) and -15.6% (inactive).

As for `O=C(O)/C=C(\F)C(=O)O`, the growth inhibition was -9.8% (inactive) and 14.7% (inactive) in test [1]; -14.2% (inactive) and 7.95% (inactive) in test [2]; -3.05% (inactive) and 10.9% (inactive) in test [3]; -1.6% (inactive) and -9.15% (inactive) in test [4]; 3.65% (inactive) and -20.8% (inactive) in test [5]; 0.7% (inactive) and 11.6% (inactive) in test [6].

For the molecule `CC(=O)OC(COC(=O)c1ccccc1)C(OC(C)=O)C(OC(C)=O)C(COC(=O)c1ccccc1)OC(C)=O` (stereo unspecified), the growth inhibition in test [1] is 3.7% (inactive) and 3.5% (inactive); in test [2] it was -7.8% (inactive) and 2.5% (inactive); in test [3], -7.65% (inactive) and -9.85% (inactive); in test [4], -18.9% (inactive) and -21.4% (inactive); in test [5] it was -3.3% (inactive) and -2.7% (inactive); in test [6], 5.45% (inactive) and 17% (inactive).

Consider `C/C=C(\C)c1cc(=O)c2c(C)cc3c(c2o1)C(=O)c1c(O)c(C2CC(C)(N(C)C)C(O)C(C)O2)cc(C2CC(N(C)C)C(O)C(C)O2)c1C3=O` (stereo unspecified), for which the growth inhibition in test [1] was 1.95% (inactive) and 21.3% (inactive); in test [2], -16% (inactive) and 10.7% (inactive); in test [3], 14.6% (inactive) and 17.4% (inactive); in test [4] it was 3.4% (inactive) and 25.8% (inactive); in test [5], 8.2% (inactive) and 9.4% (inactive); in test [6] it was -5.8% (inactive) and 10.2% (inactive).

On to `O=C1OC(=O)C2C3CCCCC3=C3CCCCC3C12` (stereo unspecified), for which the growth inhibition was 2.7% (inactive) and 11.1% (inactive) in test [1]; 41.5% (inactive) and -8.4% (inactive) in test [2]; -3.25% (inactive) and 4.25% (inactive) in test [3]; 8.6% (inactive) and -9.1% (inactive) in test [4]; 22.2% (inactive) and 3.9% (inactive) in test [5]; -5.3% (inactive) and 13.6% (inactive) in test [6].

Take `COc1cc(-c2[o+]c3cc(O)cc(O)c3cc2O)cc(O)c1O`: the growth inhibition in test [1] was 28.6% (inactive) and 0.3% (inactive); in test [2], 17.6% (inactive) and -25.1% (inactive); in test [3], 23.1% (inactive) and 0.7% (inactive); in test [4], 12.5% (inactive) and -24.9% (inactive); in test [5] it was 19.6% (inactive) and 19.1% (inactive); in test [6] it was 30.2% (inactive) and 24.2% (inactive).

As to `CCOC(=O)C(N)CCSC` (stereo unspecified), the growth inhibition in test [1] was -22.8% (inactive) and -14.2% (inactive); in test [2], -14.3% (inactive) and -7.65% (inactive); in test [3], -13.8% (inactive) and -1% (inactive); in test [4], -39.4% (inactive) and -16.6% (inactive); in test [5] it was -13.3% (inactive) and -8.95% (inactive); in test [6], -5.05% (inactive) and -17.5% (inactive).

Regarding `O=C1C=CC(=O)O1` (tested in a mixture with another compound), the growth inhibition in test [1] was 13.5% (inactive) and 5.85% (inactive); in test [2] it was 18% (inactive) and 1.85% (inactive); in test [3], 10.6% (inactive) and 2.55% (inactive); in test [4], 38.1% (inactive) and 4.45% (inactive); in test [5] it was 30.9% (inactive) and 17% (inactive); in test [6] it was 22.4% (inactive) and 13.3% (inactive).

As for `O=c1[nH]c(=O)n(C2OC(CO)C(O)C2O)c2nccnc12` (stereo unspecified), the growth inhibition is 10.5% (inactive) and 5.1% (inactive) in test [1]; 8.9% (inactive) and 4.95% (inactive) in test [2]; 0.55% (inactive) and -5.75% (inactive) in test [3]; 26.8% (inactive) and 2.95% (inactive) in test [4]; -13.2% (inactive) and -20.9% (inactive) in test [5]; 4.55% (inactive) and -11.4% (inactive) in test [6].

Take `CC(C)(O)C(I)C[n+]1ccccc1` (stereo unspecified): the growth inhibition is 38.5% (inactive) and -7.55% (inactive) in test [1]; 41.6% (inactive) and -2.95% (inactive) in test [2]; 50.5% (inactive) and -28.9% (inactive) in test [3]; 4.9% (inactive) and -6.9% (inactive) in test [4]; 39.9% (inactive) and 0.85% (inactive) in test [5]; 46.9% (inactive) and -7.3% (inactive) in test [6].

As to `O=C1OC(c2ccccc2)=N/C1=C\c1ccccc1O`, the growth inhibition is -4.65% (inactive) and -9.75% (inactive) in test [1]; -13.2% (inactive) and -16.3% (inactive) in test [2]; -0.2% (inactive) and -1.3% (inactive) in test [3]; 2.6% (inactive) and 7.3% (inactive) in test [4]; -1.7% (inactive) and -13.6% (inactive) in test [5]; -21.1% (inactive) and -0.55% (inactive) in test [6].

Take `O=S(=O)(O)NC1CCCCC1`: the growth inhibition in test [1] is 29.4% (inactive) and 4.8% (inactive); in test [2] it was 16.2% (inactive) and -1.15% (inactive); in test [3], -7.7% (inactive) and -4.9% (inactive); in test [4] it was -50.7% (inactive) and -6.3% (inactive); in test [5] it was 11.4% (inactive) and 10.1% (inactive); in test [6], 11.8% (inactive) and -9.45% (inactive).

`COc1ccc(-c2[nH]c(=O)n(C3OC(CO)C(O)C(O)C3O)c(=O)c2C#N)cc1` (stereo unspecified): the growth inhibition in test [1] is 7.65% (inactive) and 19.9% (inactive); in test [2] it was 5.4% (inactive) and 6.1% (inactive); in test [3], -8.55% (inactive) and 1.1% (inactive); in test [4], 36.9% (inactive) and 13.5% (inactive); in test [5] it was 6.95% (inactive) and 7.6% (inactive); in test [6] it was -78.4% (inactive) and -59% (inactive).

For `CC(=O)C(C)(CCC#N)CCC#N`, the growth inhibition is -7.25% (inactive) and 12.7% (inactive) in test [1]; 12.1% (inactive) and -9.2% (inactive) in test [2]; -1.4% (inactive) and -1% (inactive) in test [3]; -3.95% (inactive) and -36.5% (inactive) in test [4]; 9.35% (inactive) and -5.15% (inactive) in test [5]; -12.1% (inactive) and 27% (inactive) in test [6].

The values are drawn from PubChem BioAssay (NCI).
